Laboratory results taken from PubChem BioAssay (NCI).
Values joined by “and” are separate entries in the source; they are usually repeats but may differ in a detail not shown here. Identical values can stand only once. The panel holds about 83,000 compounds, 20% with a hit somewhere; the sample as a whole holds those more often.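 Single-concentration screen, 48 h exposure, 96-well plates. Endpoint: percent growth. Below 10 = active.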 A number with no mark means an inactive call. Active and inactive are the calls of the source.

What was measured:
Assay in all cases: NCI-60 one-dose screen, 48 h (100 = growth as untreated, 0 = no growth, -100 = all killed)
Details in all cases: 10 µM unless noted
NCI-H23 lung = system: NCI-H23 lung
NCI-H226 lung = system: NCI-H226 lung
HOP-62 NSCLC = system: HOP-62 NSCLC
NCI-H460 lung = system: NCI-H460 lung
A549/ATCC NSCLC = system: A549/ATCC NSCLC
786-0 renal = system: 786-0 renal
COLO 205 colon = system: COLO 205 colon
DU-145 prostate = system: DU-145 prostate
K-562 leukemia = system: K-562 leukemia
MALME-3M melanoma = system: MALME-3M melanoma
MDA-MB-231 breast = system: MDA-MB-231 breast
RXF 393 renal = system: RXF 393 renal
SF-268 CNS = system: SF-268 CNS
SF-295 CNS = system: SF-295 CNS
SF-539 CNS = system: SF-539 CNS
UACC-257 melanoma = system: UACC-257 melanoma
M14 melanoma = system: M14 melanoma
NCI-H522 lung = system: NCI-H522 lung
NCI-H322M lung = system: NCI-H322M lung
HOP-92 NSCLC = system: HOP-92 NSCLC

| SMILES | growth (NCI-H23 lung) | growth (NCI-H226 lung) | growth (HOP-62 NSCLC) | growth (NCI-H460 lung) | growth (A549/ATCC NSCLC) | growth (786-0 renal) | growth (COLO 205 colon) | growth (DU-145 prostate) | growth (K-562 leukemia) | growth (MALME-3M melanoma) | growth (MDA-MB-231 breast) | growth (RXF 393 renal) | growth (SF-268 CNS) | growth (SF-295 CNS) | growth (SF-539 CNS) | growth (UACC-257 melanoma) | growth (M14 melanoma) | growth (NCI-H522 lung) | growth (NCI-H322M lung) [%] | growth (HOP-92 NSCLC) |
| --- | --- | --- | --- | --- | --- | --- | --- | --- | --- | --- | --- | --- | --- | --- | --- | --- | --- | --- | --- | --- |
| O=C1C=CC(n2cc(F)c(=O)[nH]c2=O)O1 (centres undefined) | 65.2% | 86% | 79.5% | 19.4% | 50.7% | 70.9% | 59.4% | 61% | 52.1% | 58.9% | 98.8% | 99% | 85.8% | 94.5% | 8.79% (active) | 90.4% | 70.7% |  |  |  |
| NCCCCCC(=O)O | 97.6% and 104% and 92.2% | 101% [middle of 4 runs] |  |  | 94.1% and 100% and 99.7% | 107% [middle of 4 runs] | 114% and 104% and 95.2% | 124% [middle of 4 runs] | 112% [middle of 4 runs] |  | 112% and 105% and 109% | 110% and 113% and 127% |  | 104% [middle of 4 runs] | 101% [middle of 4 runs] | 102% and 96.4% and 105% | 106% [middle of 4 runs] | 100% [middle of 4 runs] |  |  |
| CCCCC/C(C)=N\NC(N)=S | 89.5% | 86% |  | 94.8% |  | 101% | 92.8% | 85.2% | 58.7% | 83.7% | 85.9% | 85.7% | 88.2% | 83.4% | 103% | 60% | 74.5% |  | 90.4 | 93.2% |
| OC(CC(c1ccccc1)c1cccc2ccccc12)(c1ccccc1)c1ccccc1 (centres undefined) | 76.2% and 71.1% | 77.9% and 79.1% | 94.6% and 97% | 89.2% and 91.4% | 73.7% and 79.1% | 85.7% and 79.7% | 90.3% and 92.4% | 108% and 103% | 92.9% and 67.2% | 101% and 104% | 69.4% and 71.2% | 92.7% and 86.7% | 84.9% and 89.4% | 80% and 81.3% | 94.4% and 93.3% | 62.8% and 85.3% |  | 47.9% and 62.7% |  | 49.5% and 58.4% |
| CCOP(C)(=O)/C(Cc1ccc(OC)c(OC)c1)=N\O (centres undefined) | 97.1% | 96% |  | 105% | 108% | 103% | 112% | 116% | 101% | 98.5% | 109% | 113% | 102% | 100% | 100% | 113% | 108% | 102% |  | 100% |
| O=C(c1ccccc1)C1(Br)CCCCC1 | 98% | 87.5% |  | 105% |  | 91.5% | 129% | 105% | 98% | 95.1% | 94.3% | 113% | 92% | 93.4% | 93.5% | 98.7% | 98.6% | 95.6% | 93.4 |  |
| S=c1ccc2ccccc2[nH]1 | 107% and 101% | 90.2% and 104% | 92.2% and 93.3% | 107% | 95.7% and 94.4% | 107% and 106% | 94.3% and 114% | 115% and 111% | 90.7% and 103% | 85.9% and 98.5% | 93.9% and 100% | 106% and 105% | 107% and 99.7% | 104% and 109% | 97.9% and 102% | 101% and 92.3% | 99.6% and 107% | 93.3% and 89.6% |  | 86.5% and 94.5% |
| Cc1ccc([N+](=O)[O-])cc1Br | 110% | 98.4% | 89.4% | 94.4% | 77.6% | 96.6% | 99.9% | 110% | 86.3% | 102% | 104% | 111% | 104% | 97.7% | 91.7% | 79.7% | 95.1% | 88% |  | 106% |
| CCOc1ccc(/C=C\C(=O)O)cc1 | 109% | 114% | 135% | 109% |  | 104% | 129% | 111% | 103% | 105% | 108% | 138% | 115% | 103% | 110% | 109% | 110% |  |  |  |
| Cc1c(Cl)cc(Cl)c(N)c1Cl | 103% | 102% |  | 105% | 107% | 109% | 108% | 121% | 106% | 109% | 98.9% | 108% | 104% | 102% | 96.4% | 106% | 105% |  | 115 |  |
| O=C(O)c1ccc2c3ccc(C(=O)O)c4c(C(=O)O)ccc(c5ccc(C(=O)O)c1c25)c43 | 87.8% | 92.2% |  | 96.5% | 92.1% | 107% | 104% | 112% | 113% | 86.7% | 88.2% | 100% | 105% | 84.5% | 94.2% | -14.6% (active) | 107% |  |  | 112% |
| C=CCN1C(=O)c2ccccc2C1=O | 103% | 101% | 104% | 101% | 100% | 103% | 98.4% | 107% | 106% | 120% | 106% | 104% | 106% | 109% | 95.3% | 102% | 99.9% | 86% |  | 80.9% |
| C/C(=C\c1ccccc1)C(O)C(=O)c1nc2ccc([N+](=O)[O-])cc2[nH]c1=O (centres undefined) | 104% | 88% | 81.4% | 94.7% |  | 101% | 111% | 105% | 85.8% | 109% | 90.8% | 109% | 98.1% | 93.3% | 102% | 81.2% | 92.3% |  |  |  |
